# In PubChem BioAssay (NCI):
# The panel holds about 83,000 compounds, 20% with a hit somewhere; the sample as a whole holds those more often.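 Assay: single dose, 48 h. Readout: percent growth (0 = no net growth; negative = cell death). Active: <10.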 Values without a mark were called inactive. Calls of active or inactive are those of the source.
# Key:
# Assay in all cases: NCI-60 one-dose screen, 48 h (100 = growth as untreated, 0 = no growth, -100 = all killed)
# Conditions in all cases: 10 µM unless noted
# T-47D breast = system: T-47D breast
# BT-549 breast = system: BT-549 breast
# MDA-MB-435 melanoma = system: MDA-MB-435 melanoma
# SW-620 colon = system: SW-620 colon
# MCF7 breast = system: MCF7 breast
# HCT-116 colon = system: HCT-116 colon
# HCC-2998 colon = system: HCC-2998 colon
# KM12 colon = system: KM12 colon
Structure (SMILES),growth (T-47D breast),growth (BT-549 breast),growth (MDA-MB-435 melanoma),growth (SW-620 colon),growth (MCF7 breast),growth (HCT-116 colon),growth (HCC-2998 colon),growth (KM12 colon)
CCCC(O)Cn1ncc(C(=O)OCC)c1NC(=O)NCc1ccccc1F (stereo not drawn),87.2%,90.2%,103%,105%,88%,73.8%,87.8%,97.3%
CCCCCCCCCCCCCCCC(N)c1ccccc1 (stereo not drawn),33.5%,92.9%,6.53% (active),-49.3% (active),-67.3% (active),-100% (active),-98.2% (active),-75.4% (active)
COc1ccc(-c2nc3c(c(-c4ccccc4)nn3-c3ccccc3)c(-c3ccc(N4CCN(C)CC4)cc3)c2C#N)cc1,96.2%,90.6%,93.9%,85.6%,81%,81.4%,106%,95.6%
O=C(/C=C/c1cccs1)c1ccc(Cl)nc1,97.3%,101%,94.2%,105%,67.7%,91.1%,111%,104%
CCO/C=N/C1=C(C#N)C(c2ccc(OC)cc2)c2sc3c(F)cccc3c2O1 (stereo not drawn),35.4%,49.8%,-42.8% (active),22.4%,12.9%,33.8%,70.8%,25.3%
O=C(Cn1c(-c2ccc([N+](=O)[O-])cc2)nc2ccccc21)NNC(=O)c1cccnc1,71.2%,97%,86.2%,103%,25.9%,82.1%,98.5%,87.2%
CCOC(=O)c1c(C)nc2c(c1N)CC(=O)N2Cc1cc(F)cc(Cl)c1,76.3%,96.3%,92%,103%,84.9%,79.9%,113%,97%
N#Cc1nn(-c2cc(=O)[nH]c3ccc(Cl)cc23)c(N)c1C#N,67.2%,87.9%,125%,91.1%,100%,84.4%,92.7%,106%
O=C(c1ccccc1)C1C(=O)N2C(=S)N(c3ccccc3)C(=O)C2C1c1ccc(Cl)cc1 (stereo not drawn),83.1%,88.6%,105%,102%,65.2%,96.6%,94.8%,104%
CN(C)Cc1ccc(NC(=O)c2cncc(C#Cc3cnc(N)c4ncccc34)c2)cc1F,105%,132%,-89.3% (active),96.9%,-46% (active),81.4%,91%,-83.3% (active)
O=C1/C(=C\c2cn(-c3ccccc3)nc2-c2ccc(-c3cccs3)cc2)CCc2ccccc21,66.4%,70%,-24.6% (active),41.9%,38.3%,43.7%,79.8%,49.4%
O=C1NCCC12CCN(c1c(Cl)cncc1-c1ccc(O)cc1)CC2,93.7%,114%,100%,99.6%,95.4%,97.3%,120%,105%
COc1ccc(Cc2cc(-c3ccccc3)nn(Cc3ccccc3)c2=O)cc1OC,7.51% (active),14.7%,43.9%,41%,19.9%,15%,60.5%,35.2%
C=CCn1c(SCC(=O)NCc2cc(C)c(O)c(C)c2)nc2ccc(Cl)cc2c1=O,103%,113%,107%,102%,91.3%,102%,110%,104%
COc1ccc(C(=O)C2C(c3ccc(OC)cc3)CN(C)C23C(=O)Nc2ccccc23)cc1 (stereo not drawn),85.8%,105%,97.6%,95.2%,98.8%,84.4%,88.4%,93.9%
Cc1nc2sc(C(=O)Nc3ccccc3)c(N)c2cc1C(=O)c1ccccc1,46.3%,68.4%,-33.7% (active),27.8%,11.5%,29.7%,18.2%,33.7%

Structure (SMILES),growth (T-47D breast),growth (BT-549 breast),growth (MDA-MB-435 melanoma),growth (SW-620 colon),growth (MCF7 breast),growth (HCT-116 colon),growth (HCC-2998 colon),growth (KM12 colon)
OCCNCCCOc1ccc2ncnc(Nc3ccc(Oc4cccc(C(F)(F)F)c4)c(Cl)c3)c2c1,38.7%,95.6%,-65.2% (active),-84.2% (active),-40% (active),12.7%,-75.1% (active),3.05% (active)
N#C/C(=C/c1ccc([N+](=O)[O-])cc1)n1nnc2cc(F)c(F)cc21,11.6%,77.3%,64.2%,59.7%,8.8% (active),5.65% (active),70.5%,13.1%
Cc1ccc(CNc2ccc(Cl)cc2NCc2ccc(C)c(O)c2)cc1O,11.3%,39.9%,30.9%,25.9%,9.21% (active),24.4%,22.7%,-1.46% (active)
OCc1cccc(-c2ccc3ncc(-c4nc(NC5CC5)ncc4F)n3c2)c1,-2.9% (active),-7.54% (active),-31.7% (active),0.326% (active),-19.3% (active),1.41% (active),-0.971% (active),-18.8% (active)
N=C(N)c1ccc(-c2ccc(-c3ccc(Cl)cc3)s2)nc1,56.4%,98%,-15% (active),-83.5% (active),-73.3% (active),-82.3% (active),-78.2% (active),-74.8% (active)
CCOC(=O)C(=Cc1cccc(Cl)c1)C(=O)OCC,-5.34% (active),42.6%,6.41% (active),-46.6% (active),8.93% (active),-47.5% (active),77.1%,18%
Clc1ccc(Sc2cnc(-c3ccccc3)o2)cc1,84.6%,96.6%,101%,105%,96.1%,104%,99.2%,102%
CCSc1nc(NC)c2cc(-c3ccc(C(F)(F)F)cc3)ccc2n1,91.4%,94.4%,102%,105%,92.8%,96.9%,111%,103%
COc1cc(/C=C\c2cc(/C=C\c3ccc(O)c(OC)c3)n(C(=O)COc3ccc(Cl)cc3Cl)n2)ccc1O,15%,1.41% (active),-12.1% (active),16.7%,4.21% (active),3.48% (active),38.5%,9.93% (active)
Cc1nc2ncnc(Cl)c2[nH]1,95.7%,105%,105%,103%,91.3%,84.3%,98.6%,102%
COc1ccc(N2CCC(=O)NC2=S)cc1,102%,101%,109%,96.8%,95.2%,105%,95.9%,106%
Cc1ccc(-n2c(=S)[nH]c3sc4c(c3c2=O)CCC(=O)C4)cc1,42.4%,59.9%,-33.3% (active),17.8%,14.7%,36.2%,80.8%,41.7%
C=C(C)[C@@H]1CC[C@]2(C(=O)NCC#CCN3CCN(C)CC3)CC[C@]3(C)[C@H](CC[C@@H]4[C@@](C)(CCC#N)[C@H](C(=C)C)CC[C@]43C)[C@@H]12,34.9%,78.6%,54.6%,45.5%,50.5%,26.4%,25.2%,45.9%
Cc1cc2c(O)c(-c3cc(Cl)ccc3Cl)c3sc(=O)oc3c2cc1C,32.4%,81.7%,47.3%,57.8%,60.9%,36.2%,102%,59.1%
Nc1nc(=S)c2ncn(C3OC(COP(=O)(O)O)C(O)C3O)c2[nH]1 (stereo not drawn),30.4%,48.8%,15.5%,32.2%,9.34% (active),22.9%,20.8%,18.4%
